Most compounds without a hit are left out; they make up all but 1.1% or so of the library.
Exocytosis inh: lytic granule exocytosis inhibition | TALL-104 LAMP-1 surface exposure, flow cytometry; cells stimulated with thapsigargin and PMA | inhibition, % at 10 µM | hit rate 0.66% among 360,000;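 active = inhibition above about 55%, limit read from the data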
ABCB6 inh MLPCN: inhibitors of human ABC transporter ABCB6 | K562-ABCB6 porphyrin accumulation, flow cytometry, 1 h; hits give low values | AID 602162 | hit rate 0.19% among 360,000 | fluorescence ratio to DMSO, % at 10 µM;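 active = fluorescence ratio to DMSO below 75%, the collection mean minus 3 SD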;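 also: signal is porphyrin accumulated inside mitochondria; 100% equals median channel fluorescence of DMSO control wells; lower ratio means ABCB6 inhibition with less porphyrin fluorescence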
CaV13 FRET inh: Disruptors of the CACNA1D IQ motif to Ca2+-dependent inactivation inhibitor domain association, primary screening, Förster resonance energy transfer in intact living …; AID 743397; inhibition, % at 12.3 µM; HEK cells, CFP/YFP FRET ICDI-IQ, plate reader, 10 min; percent FRET-ratio fall versus neutral wells; hit rate 0.098% among 340,000;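 active = mean replicate inhibition of at least 30% and at least 1% of replicates passing that level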;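 also: 0% = median of the neutral control wells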
VLA-4 inh: inhibition in a human VLA-4 binding assay; inhibition, % (about 7 µM as worked out from the volumes in the protocol); VLA-4 expressing cells, ligand binding flow cytometry; hit rate 0.2% among 330,000; P13612; in the data active = inhibition above about 50%
Exocytosis CP01: lytic granule exocytosis inhibition. shares compounds with Exocytosis inh. inhibition, % at 10 µM. hit rate 11% among 1,500. TALL-104 cells, LAMP-1 externalization, flow cytometry; stimulated with PMA plus thapsigargin; in the data active = inhibition above about 60%;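 also: 0% = stimulated vehicle wells and 100% = unstimulated wells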
An asterisk follows results filed as active; nt = no result shown.

SMILES	Exocytosis inh	ABCB6 inh MLPCN	CaV13 FRET inh	VLA-4 inh	Exocytosis CP01
Cc1ccc(NC(=O)Cn2ncn3c(cc4ccccc43)c2=O)cc1F	106*	103	-2	26	-15
Cc1cc(C(=O)OCC(=O)NCCc2ccc(S(N)(=O)=O)cc2)c2ccccc2n1	1	95	-6	0	nt
O=C(O)Cc1sc(=O)[nH]c1O	97*	95	-13	nt	-14
CCOC(=O)N1CCN(C(=O)CSc2ccc3nnc(-c4cccnc4)n3n2)CC1	87*	103	-2	1	-13
C=CCOc1ccccc1CN1CCN(CCc2ccccc2)C(CCO)C1 (stereo not given)	58*	105	-20	7	-16
C[C@H](CO)N1C[C@H](C)[C@@H](CN(C)S(=O)(=O)c2ccc(F)cc2)Oc2c(NC(=O)c3ccncc3)cccc2C1=O	92*	98	-5	nt	-16
CC1(c2nnc(Cc3ccccc3)o2)CC(c2cccnc2)=NO1 (stereo not given)	68*	99	-5	nt	-14
CC(=O)c1cn(CC(=O)Nc2ccccc2C)c2ccccc12	-2	102	-7	13	nt
CC(=O)c1sc2nc(C)c3c(c2c1N)CCCC3	62*	98	20	-11	-5
O=C(C[C@H]1C/C=C\C[C@H](Cc2ccc(F)cc2)C(=O)O[C@@H](c2ccccc2)CNC1=O)N[C@@H](CO)Cc1ccccc1	56*	91	-3	-1	-4
C=CCOc1ccccc1CN1CCC(CO)(CCOc2ccccc2)CC1	69*	99	-5	11	-13
COc1cc(/C=C2\S/C(=N/S(=O)(=O)Cc3ccccc3)NC2=O)c([N+](=O)[O-])cc1OC	-4	96	-101	0	nt
Cc1cc(NC(=O)CCN2CCN(C/C=C/c3ccccc3)CC2)ccc1Br	60*	101	-6	0	-1
O=C1NC[C@@H]2CCCN2C1=O	-9	95	-12	nt	nt
CN(C)CCNC(=O)c1cccc2nc3c(ccc4ccccc43)nc12	62*	95	-14	nt	43
CCC(=O)c1cn(CC(=O)Nc2ccc(F)cc2)c2ccccc12	-1	96	-10	nt	nt
Cc1ccccc1N1CCN(C(=O)NCc2cccc(Cl)c2)CC1	86*	99	-4	6	-4
C[C@]12Cc3ccccc3C1CC1=N[C@@H](c3ccccn3)O[C@@]13C[C@@H]2C(=O)N3C1CCN(Cc2ccccc2)CC1 (stereo not given in full)	nt	nt	-4	nt	nt
C=C(Cl)COc1ccc2c(C)cc(=O)oc2c1	2	98	-8	3	nt
Cc1cc(Cl)ccc1N=c1ssnc1Cl	8	102	-7	6	nt
Cc1cc(C)nc(NC(=NCCc2c[nH]c3ccccc23)NC(=O)C(C)(C)C)n1	83*	91	0	18	-3
Cc1cccc(COCC(CC(C)C)N2CCN(C(=O)c3ccc(C(C)(C)C)cc3)CCC2=O)c1 (stereo not given)	66*	97	1	nt	-4
Cc1cc(NC(=O)CCCS(=O)(=O)c2nc(-c3cccs3)cc(C(F)(F)F)n2)no1	61*	85	-5	23	18
C(=N\Nc1nc2ccccc2[nH]1)/c1ccccn1	-1	100	6	nt	nt
CCC(COC(=O)Nc1cccc(C)c1C)NC(=O)OCC(C)C (stereo not given)	5	100	-8	5	nt
SMILES	Exocytosis inh	ABCB6 inh MLPCN	CaV13 FRET inh	VLA-4 inh	Exocytosis CP01
CN(CCc1ccccn1)C(=O)[C@@H](Cc1ccccc1)NC(=O)[C@H]1O[C@@H](n2ccc(=O)[nH]c2=O)[C@H](O)[C@@H]1O	nt	nt	-7	nt	nt
O=C1/C(=C\c2cccs2)Sc2ccc3ccccc3c21	85*	125	-5	-19	-1
O=C(Nc1ncccc1O)c1c(O)c2ccccc2[nH]c1=O	7	99	-2	4	nt
CCOC(=O)C1CCCN(Cc2ccc(OCc3ccccc3)cc2)C1 (stereo not given)	47	96	-5	-4	nt
O=C(Nc1ccccc1N1CCOCC1)c1cccc(Oc2ccccc2)c1	63*	97	-4	21	-13
COC(=O)CCS(=O)(=O)c1nc(-c2ccccc2)cc(C(F)(F)F)n1	87*	99	nt	28	20
F[B-](F)(F)COCc1ccccc1C#Cc1ccccc1	nt	nt	-6	nt	nt
